Hit rate of the full screen: of about 65,000 compounds, about 2,100 (3.2%) showed an effect of 50% or more. The median lay at about -52%. Only a selection was taken, and strong results are over-represented in it overall.

In the experiment the test system is Plasmodium falciparum. Description: Screen against P. falciparum Asexual Blood Stage (ABS), at 5uM. Format: functional, Dd2. The settings on record: tested at 5 uM.
Turning to `CNc1ncccc1C(=O)N1CCC2(CCN(C)C2)CC1`, the INHIBITION is listed as -89.3%. As to `Cc1ncc(CNCCO)c2cc(C(=O)c3ccc(Br)cc3)oc12`, the INHIBITION is on record as 89.3%.

Turning to `O=C1C[C@@H]2CC[C@H](CN1)N2C1CSCCSC1`, the INHIBITION is -45.6%.

Regarding `Cc1ccc(CN2CCC3(CCN(Cc4ccncc4)CC3)CC2)cc1`, the INHIBITION came out at 78.3%. On to `O=C1CC2(CCN(Cc3ccoc3)C2)CN1c1cncnc1` (configuration not stated), for which the INHIBITION is recorded as -51.3%. Consider `Fc1ccc(CN2CCC3(CC2)CCN(Cc2nccs2)CC3)cc1`, for which the INHIBITION is listed as 86.6%. Regarding `c1cnc(N2CC3(CCN(Cc4ccncc4)C3)C2)nc1`, the INHIBITION is reported as -104%. In the case of `O=C1NC[C@H]2CN(Cc3nccs3)CCN12`, the INHIBITION is -41.7%. In the case of `c1cc(CN2CCCC23CCCN(Cc2ccoc2)C3)ccn1` (configuration not stated) it was -105%; in that of `Cc1ccc(CN2CCC3(CC2)CCN(Cc2ccoc2)CC3)cc1`, 92.7%; in that of `CN1CCN(Cc2ccco2)Cc2cccnc21`, -15.8%. Turning to `Cc1ccc(CN2CCC3(CC2)CCN(Cc2ccco2)CC3)cc1`, the INHIBITION is given as 91.7%. In the case of `O=C1Nc2ccccc2C12CCN(Cc1nccs1)CC2` it was -15.8%; in that of `Cn1ccnc1CN1CC2(CCN(Cc3ccncc3)C2)C1`, -45.8%. In the case of `C[C@H]1C[C@@H]2CCN(Cc3ccco3)C[C@H]2O1` it was -32%; in that of `O=C1CSC(c2ccc(Cl)cc2Cl)c2c(n(C3CCOCC3)[nH]c2=O)N1` (configuration not stated), -37.1%; in that of `O=C(NCC1CC[C@@]2(CNCCOC2)O1)c1cccnc1` (some centres not stated), -65.9%. In the case of `Cc1n[nH]c2c1C(c1ccsc1)SCC(=O)N2` (configuration not stated) it was -110%.

With `c1cncc(OC[C@]23COC[C@H]2CN(C2CCOCC2)C3)c1`, the INHIBITION is -10.4%. The value for `CCCOc1ccc2ccccc2c1CN1CC[C@@]2(O)CCNC[C@H]2C1` was 93.2%. For `CSCCCN1CC[C@@]2(O)CCN(c3ncccn3)C[C@H]2C1`, the INHIBITION turned out to be 16.4%. Consider `O=C(O)[C@]12CCCN(C3CCOC3)C[C@H]1CN(c1ncccn1)C2` (some centres not stated), for which the INHIBITION is given as -128%.

For the compound `CN(C)C(=O)c1ccc(-c2cccc3c2CCNC3)cc1`, the INHIBITION is -115%.

As for `OC1(c2ccc(F)cc2)CCN(Cc2ccccc2N2CCCC2)CC1`, the INHIBITION was 71.9%. As for `Oc1ccc(N2CCN(Cc3ccc(F)cc3Br)CC2)cc1`, the INHIBITION is recorded as -85.8%. With `O=C(NCC1CC1)[C@@H]1C[C@@H]2OCCN[C@@H]2C1`, the INHIBITION is -55.3%. The value for `O=C1NCC[C@]12CN(Cc1cccnc1)C[C@H]2c1ccccc1` was -11.5%; that for `Cc1ccc(C)c(N2CCN(CC3(O)CCNC3)CC2)c1` (configuration not stated) was 85.9%; that for `Cc1cccc(CN2CCC23CCCNC3)n1` (configuration not stated) was 12%. Regarding `Cc1nc2c(C)cccc2cc1C(=O)N1CCC2(CCCNC2)C1` (configuration not stated), the INHIBITION was -31.7%. For the compound `CC(=O)N1CC2(CCNCC2)c2cc(C)ccc21`, the INHIBITION stood at 1.98%. As to `Cc1ccccc1N1CCCN(CC2(O)CCCNC2)CC1` (configuration not stated), the INHIBITION was found to be 87.7%.

(Values after ChEMBL document CHEMBL4513216, “Probing the Open Global Health Chemical Diversity Library for Multistage-Active Starting Points for Next-Generation Antimalarials” (ACS Infect Dis, 2020).)
